Source: PubChem BioAssay AID431 (Sanford-Burnham Center for Chemical Genomics, 2006)
About 1,100 (1.7%) of roughly 63,000 compounds were called active.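 How the source made its calls: active means compounds whose percent cytotoxicity in the single-dose primary screen, scaled between solvent and toxic-drug controls, exceeds 50; inactive means the rest.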 The full list was thinned out, with actives kept by preference. Entries with a potency or affinity are not part of this list.

Test: viability loss of HPDE-C7K cells – cell-based, fluorescence, HTS, primary screen (AID 431);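 further: 0% = DMSO solvent wells and 100% = doxorubicin-treated wells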
Conditions: HPDE-C7K KRASV12 cells, Alamar Blue viability, 48 h; at 10 µM; active compounds read high

| SMILES | cytotoxicity |
| --- | --- |
| CN(Cc1ccccc1)C(=O)CCCn1c(=O)[nH]c2cc(Cl)ccc2c1=O | -8.5% (inactive) |
| CCCSc1ccc2nc(NC(=O)OC)[nH]c2c1 | 63.4% (active) |
| Cc1ccc(O)c(C(=O)c2cnc3c(c2)CN(CCC(C)C)C(=O)N3)c1 | -6% (inactive) |
| O=C1c2ccccc2C(=O)N1CCCc1nc2ccccc2c(=O)n1CCCn1ccnc1 | -31.5% (inactive) |
| Cc1ccc(S(=O)(=O)CCC(=O)OCC(=O)Nc2cc(C)on2)cc1 | -22.1% (inactive) |
| CCOc1ccc(C2=Nn3c(nnc3-c3ccccc3OC)SC2)cc1 | 66.6% (active) |
| CCOC(=O)CC(=O)CSC1=C(C#N)C(c2ccccc2OC)CC(=O)N1 (stereo not given) | 70.2% (active) |
| Cc1c(C(=O)OC2CCC(C)CC2)[nH]c2c1C(=O)CCC2 (stereo not given) | 0.1% (inactive) |
| CC(C)C(=O)Nc1c2c(nc3ccccc13)N(C)CC2 | -4% (inactive) |
| Cc1cc(N2C(=O)C(=O)/C(=C(/O)c3ccccc3)C2c2cccc(Br)c2)no1 (stereo not given) | 0.9% (inactive) |
| O=C(O)c1ccc(CN2C(=O)CSC2=S)cc1 | -5.7% (inactive) |
| COc1ccc(S(=O)(=O)n2nc(OC(=O)c3c(-c4ccccc4Cl)noc3C)cc2N)cc1 | 51.1% (active) |
| C=CCNC(=O)c1ccccc1NS(=O)(=O)c1ccc(SC)cc1 | 26.3% (inactive) |
| COC(=O)c1ccccc1NS(=O)(=O)c1ccc(O)c(C(=O)O)c1 | 19.7% (inactive) |
| O=C(/C=C/c1ccccc1)c1ccccc1 | 56.5% (active) |
| CCOC(=O)C(NC(=O)c1ccccc1)=C1CCCCC1 | -19.2% (inactive) |
| CCOC(=O)C1CCN(C(=O)CCn2c(=O)[nH]c3ccccc3c2=O)CC1 | -4.8% (inactive) |
| CN1C(=O)NC(NC(=O)c2cccs2)(C(F)(F)F)C1=O (stereo not given) | -12.1% (inactive) |
| CC(C)(C)c1cc(CN2CCN(CCO)CC2)cc(C(C)(C)C)c1O | -4.4% (inactive) |
| Nc1c(S(=O)(=O)c2cccs2)c2nc3ccccc3nc2n1/N=C/c1cccc(O)c1 | 65.7% (active) |
| COC(=O)c1sc(NC(=O)c2ccco2)nc1C | -3.1% (inactive) |
| Oc1cccc(Nc2ncnc3ccccc23)c1 | 4.2% (inactive) |
| CSc1cccc(NC(=O)CSc2nc3ccccc3o2)c1 | -18.9% (inactive) |
| CCN(CC)CCOc1nc(C)nc2c1oc1ccccc12 | -1.3% (inactive) |

| SMILES | cytotoxicity |
| --- | --- |
| Cc1onc(-c2c(F)cccc2Cl)c1C(=O)NCCc1ccc(S(N)(=O)=O)cc1 | -7.2% (inactive) |
| CCOC(=O)C1CCCN(Cc2ccccc2F)C1 (stereo not given) | 4.8% (inactive) |
| CN1/C(=C\P(=O)(N(C)C)N(C)C)C(C)(C)c2ccccc21 | -1.6% (inactive) |
| CCn1ncc(C2=NOC(C(=O)NCc3ccc(OC)cc3)C2)c1C (stereo not given) | 23.7% (inactive) |
| Cc1nc(-c2c(-c3ccc(O)cc3O)noc2C(F)(F)F)cs1 | 1.3% (inactive) |
| CC(O)C(O)C(O)C(O)C1NCCS1 (stereo not given) | 5.8% (inactive) |
| COc1ccc(N(Cc2cc3ccccc3[nH]c2=O)C(=O)C2CCCO2)cc1 (stereo not given) | 14.6% (inactive) |
| COc1ccc(OC)c(S(=O)(=O)N2CCc3ccccc32)c1 | 18.5% (inactive) |
| CCC(C)(C)NC(=O)C(c1cccn1C)N(Cc1ccccc1)C(=O)Cn1nnc2ccccc21 (stereo not given) | -4.3% (inactive) |
| O=C(O)CCC(=O)N1CCN(c2cccc(Cl)c2)CC1 | -6.3% (inactive) |
| Cn1c(SCC(=O)Nc2ccc3c(c2)OCCO3)nnc1-c1ccco1 | 10.1% (inactive) |
| COC(=O)C(C)NC(=O)C(C)NC(=O)OCc1ccccc1 (stereo not given) | 8% (inactive) |
| CC(=O)O[C@]1(C(C)=O)CC[C@H]2[C@@H]3C[C@H](C)C4=CC(=O)CC[C@]4(C)[C@H]3CC[C@@]21C | 3.4% (inactive) |
| CCOc1ccc(S(=O)(=O)Nc2cccc(Cl)c2)cc1 | 65% (active) |
| N#CCCCSc1nnc(-c2ccc(Cl)cc2)n1-c1ccccc1 | -16.4% (inactive) |
| COc1cc(C(=O)Nc2ccc(NC(=O)c3ccco3)nc2)cc(OC)c1OC | -3.4% (inactive) |
| CCN1CCCC1CNc1ncnc2c1[nH]c1ccc(Cl)cc12 (stereo not given) | 10.9% (inactive) |
| O=C(O)COc1ccc(C(=O)Cc2ccc3c(c2)OCCCO3)c(O)c1 | -4.8% (inactive) |
| CCCSc1nnc(NC(=O)Nc2ccc(F)cc2)s1 | 75.2% (active) |
| O=C(Nc1nncs1)c1ccc(N2C(=O)C3C4C=CC(C4)C3C2=O)cc1 (stereo not given) | 10.1% (inactive) |
| CCCCNC(=O)c1c(N)n(/N=C/c2cccnc2)c2nc3ccccc3nc12 | 12.3% (inactive) |
| CCc1nnc(NC(=O)CSc2nnc(COc3ccccc3)n2-c2ccc(C)cc2)s1 | 2.3% (inactive) |
| CCOC(=O)CCCCNCc1ccccc1 | -6.1% (inactive) |
| Cc1cc(C)nc(Nc2n[nH]c(COc3ccc(Cl)cc3)n2)n1 | 1.1% (inactive) |

| SMILES | cytotoxicity |
| --- | --- |
| CC(C)Sc1ncnc2c1oc1ccccc12 | -7.4% (inactive) |
| OC(CN1CCN(c2ccccn2)CC1)Cn1c2ccccc2c2ccccc21 (stereo not given) | 53.3% (active) |
| O=c1oc2cc(O)ccc2c2oc3cc(O)ccc3c12 | 41% (inactive) |
| CSc1nc(N)nc(SCC(=O)OC(C)C)c1C#N | -1.2% (inactive) |
| Cn1c(-c2ccc3c(c2)OCO3)cnc1NC(=O)CCC(=O)NCCc1ccccc1 | -0.9% (inactive) |
| CCc1nc(C)ccc1OCC(=O)O | -10.4% (inactive) |
| Cc1n[nH]c(C)c1C(=O)CC1(O)C(=O)N(CCc2ccccc2)c2ccc(Cl)cc21 (stereo not given) | 16.8% (inactive) |
| Cc1ccc2c(c1)[nH]c1c(N3CCN(Cc4ccccc4)CC3)ncnc12 | 107% (active) |
| COc1ccc(NC(=O)c2ccc(COc3ccccc3Br)o2)cc1OC | 40.4% (inactive) |
| O=C(Cc1cc(=O)[nH]c(=O)[nH]1)N1CCN(C(=O)c2ccco2)CC1 | 7.1% (inactive) |
| CCOc1ccc(N2C(=O)c3ccc(C(=O)OCc4c(C)noc4C)cc3C2=O)cc1 | -4.2% (inactive) |
| O=C(c1ccco1)N1CCN(C(=O)c2cccn3c(=O)c4c5c(sc4nc23)CCCC5)CC1 | -9.7% (inactive) |
| Cc1cc(Nc2ccccc2)nc(-c2ccccc2O)n1 | 1.4% (inactive) |
| Cc1ccc(OCCn2c(C)c(/C=N/n3cnnc3)c3ccccc32)cc1 | 41.7% (inactive) |
| CCOC(=O)c1cnn(-c2ccccc2)c1NC(=O)c1cccs1 | 0.1% (inactive) |
| CCOc1ccc2[nH]c3c(N4CCN(c5ccccn5)CC4)ncnc3c2c1 | 77.1% (active) |
| CCCCCCOC(=O)C1=C(C)NC(=O)NC1c1ccc(O)cc1 (stereo not given) | -1.4% (inactive) |
| C=CCN(CC=C)S(=O)(=O)c1ccc2nc(NC(=O)C(C)C)sc2c1 | 69.9% (active) |
| COC(=O)c1ccc(C(=O)OC)c(NS(C)(=O)=O)c1 | -2.8% (inactive) |
| Cc1nc2ccccc2c(=O)n1/N=C/c1ccc(O)cc1 | 24.4% (inactive) |
| CCC(=O)Nc1nnc(SCC(=O)Nc2ccc(F)cc2)s1 | -4.3% (inactive) |
| CN(Cc1ccccc1)C(=O)Nc1ccccc1 | 9.8% (inactive) |
| Cc1cccc(-n2c(C)nc3c(cnn3-c3ccc(F)cc3)c2=O)c1 | -11.2% (inactive) |
| COc1ccc(-n2nnnc2SCC(=O)c2cccc(OC)c2)cc1 | 25.7% (inactive) |

| SMILES | cytotoxicity |
| --- | --- |
| CN1CC2=Cc3ccccc3OC23Oc2ccccc2C=C3C1 | 60.6% (active) |
| COc1ccccc1C(=O)N1CCN(S(=O)(=O)Cc2ccccc2)CC1 | -0.3% (inactive) |
| Oc1c(CN2CCOCC2)cc(COCc2ccccc2)c2cccnc12 | 30.7% (inactive) |
| CCN1CCc2c(C#N)c(N3CCCCC3)nc(NCc3ccccc3)c2C1 | 51.6% (active) |
| Cc1c(/C(O)=C2/C(=O)C(=O)N(CCN3CCOCC3)C2c2cccnc2)cnn1-c1ccccc1 (stereo not given) | -12.5% (inactive) |
| CCN(CC)c1ccc2cc(-c3nnc(-c4ccncc4)o3)c(=O)oc2c1 | 71.1% (active) |
| O=C(CCN1CCN(CCC(=O)c2ccccc2)CC1)c1ccccc1 | -9.4% (inactive) |
| COc1ccc(S(=O)(=O)N(CC(=O)O)Cc2ccccc2)cc1OC | 1.8% (inactive) |
| CCSc1nnc(-c2ccc(S(=O)(=O)N3CCOCC3)cc2)n1CC1CCCO1 (stereo not given) | 14% (inactive) |
| NC1=NC2(CCC(c3ccccc3)CC2)n2c(nc3ccccc32)N1 (stereo not given) | 68.7% (active) |
| Cc1cccc(OCC(O)Cn2c(NCc3cccnc3)nc3c2c(=O)[nH]c(=O)n3C)c1 (stereo not given) | -23.4% (inactive) |
| Cc1cc(C)c2nc(SCC(=O)N3CCCCC3)c(C#N)cc2c1 | 2.7% (inactive) |
| COc1ccccc1N(CN1C(=O)c2ccccc2C1=O)C(=O)c1cccnc1 | -10% (inactive) |
| COC(=O)c1cc(-c2c(C)oc3cc(OC(C)C)ccc3c2=O)c(C)o1 | -13.5% (inactive) |
| O=C1c2oc3ccccc3c(=O)c2C(c2cccc(Br)c2)N1Cc1ccco1 (stereo not given) | 5.4% (inactive) |
| O=C(COc1ccccc1)NCCSc1ccccc1 | 0% (inactive) |
| CCN(Cc1ccccc1)S(=O)(=O)c1ccc(C(=O)Nc2nnc(-c3ccccc3OC)o2)cc1 | 37.9% (inactive) |
| CCOc1c(Br)cc(CNc2ncn[nH]2)cc1OC | 2.8% (inactive) |
| CCCC(=O)N1CCN(c2ccc(NC(=O)c3cc4ccccc4o3)cc2)CC1 | -19% (inactive) |
| O=C(CSCc1ccccc1)NC1CCSC1=O (stereo not given) | 11.9% (inactive) |
| COc1ccc(OC)c(S(=O)(=O)n2nnc3ccccc32)c1 | 11.6% (inactive) |
| O=C(Nc1ccc(F)cc1Cl)c1ccc2c(=O)n3c(nc2c1)CCCCC3 | -3.1% (inactive) |
| c1cn2cc(-c3ccc4c(c3)OCO4)nc2s1 | 15.3% (inactive) |
